HP1b chromo inh – inhibitors of HP1-beta chromodomain binding to methylated histone tails | AlphaScreen HP1-beta / biotin-H3K9me3 peptide binding | Potency, µM (series often up to 114 µM), without a hit: at the highest dose activity change, negative = inhibition, hits mostly inhibitors | actives 0.56% (n = 390,000); further: nearly all actives have a fitted effect of over 70% in size
Target sequence (P83916 whole entry, looked up): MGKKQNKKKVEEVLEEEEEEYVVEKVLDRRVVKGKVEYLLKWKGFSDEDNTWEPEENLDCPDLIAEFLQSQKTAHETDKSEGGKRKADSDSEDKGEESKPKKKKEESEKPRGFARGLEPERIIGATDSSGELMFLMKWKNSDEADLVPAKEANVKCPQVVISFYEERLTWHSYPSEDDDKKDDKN
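HP1-beta protein (50 nM final) preincubated 30 min at room temperature with biotinylated H3(1-18)K9me3 peptide (50 nM) in PBS pH 7.4, 0.01% Tween-20, then compound added for 30 min. AlphaScreen streptavidin donor/nickel chelate acceptor beads (10 ug/mL final), 30 min dark, luminescence read.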
Sfp PPTase inh – blocks B. subtilis Sfp PPTase activity; Q9F4F7; Biochemical Sfp PPTase activity, qHTS; Potency, µM, without a hit: largest response in the series, negative = inhibition, most hits filed as inhibitors; actives 3.5% (n = 310,000); AID 1490;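 further: the enzyme is Sfp with the accession as filed and its product quenches rhodamine fluorescence; 0% = enzyme reaction without inhibitor and -100% = no enzyme wells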
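Compounds were incubated with enzyme (final 15 nM) for 15 min at room temperature before substrate addition started the reaction. Fluorescence at 525 nm excitation, 598 nm emission was recorded immediately and after 30 minutes.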
BAZ2B block – BAZ2B (human) inhibition; AlphaScreen BAZ2B-H3K14Ac peptide displacement; Potency, µM (series often up to 114 µM), without a hit: top-dose activity change, negative = inhibition, most hits filed as inhibitors; actives 4.4% (n = 360,000); further: on the % scale 0 is the no-effect control and ±100 the full control effect; nearly all actives have a fitted effect of over 60% in size
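Inhibition is scored as reduced AlphaScreen emission. The BAZ2B/b-H3(5-23)K14Ac complex (50 nM each) in PBS pH 7.4, 0.01% Tween-20 meets compound (up to 110 uM) for 30 min at RT before bead addition.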
L3MBTL1 block – L3MBTL1 (human) inhibition | Q9Y468 | AlphaScreen L3MBTL1–H3K9me1 peptide binding | Potency, µM (titrated, usually from 57.1 µM), inactives show top-dose activity, negative = inhibition, hits mostly inhibitors | actives 0.66% (n = 230,000) | AID 485360; further: on the % scale 0 is the no-effect control and ±100 the full control effect; nearly all actives have a fitted effect of over 60% in size
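Displacement of a biotinylated histone H3(1-15) peptide monomethylated at Lys9 (75 nM) from L3MBTL1 (50 nM) was measured by AlphaScreen after a 30 min room-temperature compound incubation; cefsulodin titration served as intraplate control.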
JMJD2A Tudor inh – JMJD2A Tudor domain (human) inhibition | Potency, µM (titrated, usually from 114 µM), for the others: at the top dose activity change, negative = inhibition, most hits filed as inhibitors | actives 4.4% (n = 390,000) | O75164 | AlphaScreen JMJD2A-Tudor / H3K4me3 peptide binding | AID 504339; further: on the % scale 0 is the no-effect control and ±100 the full control effect; nearly all actives have a fitted effect of over 50% in size
G9a block – G9a (human) methyltransferase inhibition; Potency, µM (titrated, usually from 102 µM), without a hit: top-dose activity, negative = inhibition, most hits filed as inhibitors; actives 8.8% (n = 350,000); G9a H3K9 monomethylation, AlphaScreen, 2 h; AID 504332; Q96KQ7; further: on the % scale 0 is the no-effect control and ±100 the full control effect; nearly all actives have a fitted effect of over 75% in size
Target sequence (Q96KQ7 913-1193 limits assumed): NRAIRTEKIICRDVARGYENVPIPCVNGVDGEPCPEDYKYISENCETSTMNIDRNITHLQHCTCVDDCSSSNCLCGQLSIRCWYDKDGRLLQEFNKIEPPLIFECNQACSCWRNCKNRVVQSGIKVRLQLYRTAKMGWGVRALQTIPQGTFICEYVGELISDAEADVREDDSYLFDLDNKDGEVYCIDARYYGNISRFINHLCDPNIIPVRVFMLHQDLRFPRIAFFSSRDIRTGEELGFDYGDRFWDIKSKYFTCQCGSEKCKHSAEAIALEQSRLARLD
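Readings reflect AlphaScreen signal from monomethyl-H3K9 antibody detection. HMT at 20 nM; substrate b-H3K9 500 nM; cofactor SAM 20 uM; 2 h RT reaction; compounds tested as titrations in qHTS with 15 min preincubation.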
* = called active by the depositor; ? = inconclusive; / = no result shown; [ ] = dose if it differs, or a comment. Hits are enriched below; roughly 12% of the tested compounds scored in any of these assays. The call rests on the fitted dose curve; in most records, active means well fitted curve in the direction sought with a large enough effect; inconclusive means small, poorly fitted or top-dose-only effect, or another doubt; inactive means no such curve, though single readings can be large; an effect the other way counts as inactive or inconclusive. Potency means the concentration at half of the fitted maximal effect.

SMILES	HP1b chromo inh	Sfp PPTase inh	BAZ2B block	L3MBTL1 block	JMJD2A Tudor inh	G9a block
COc1cc(Cl)c(NS(=O)(=O)c2ccc(-c3coc(C)n3)cc2)c(OC)c1	20%[57 µM]	/	1%	/	-14%	3%[59 µM]
CC(C)(C)CN1CCNC[C@H]1Cc1cccc2ccccc12	34%	/	-39%	-5%	-28%	2%[2.33 µM]
COCCn1c(SCCCc2ccccc2)nc2c1c(=O)[nH]c(=O)n2C	-11%	-20%	9%	-6%	-2%	50µM*
Brc1ccccc1OCCCN1CCCC1	?	-15%	?	-34%	10µM*	/
COc1ccc(C2c3ccc4ccccc4c3Oc3ncn4nc(Cc5ccccc5)nc4c32)cc1OC (stereo not given)	9%	2%	-9%	4%	-5%	7.1µM*
CC(C)Sc1nnc2c3ccccc3n(C)c2n1	39%	/	/	/	-18%	/
CC1CCN(C(=O)CSc2nnc(Cc3cccn3C)n2CCc2ccccc2)CC1	9%	6%	-36%	3%	?	45µM*
CCN(CC)S(=O)(=O)c1cc(-c2nn(C)c(=O)c3ccccc23)ccc1C	-2%	-13%	50µM*	-21%	?	?
O=C(Nc1ccc(Br)cc1)N1CCC(CN2CCCC2)CC1	76%	/	-6%	/	-7%	4%[59 µM]
CCOC(=O)N1CCN(C(=O)Nc2sc3nc4n(c(=O)c3c2C)CCC(C)CC4)CC1 (stereo not given)	9%	-10%	-35%	-9%	-29%	32µM*
CCN(CC)C(=O)Cn1cc(SCC(=O)Nc2cc(C)on2)c2ccccc21	14%	19%	-12%	-16%	89µM*	-7%
N#Cc1ccc(S(=O)(=O)N2CCC(Oc3cccc(C(F)(F)F)c3)CC2)cc1	35%	/	-8%	/	-4%	24%[59 µM]
C=Cc1ccc(CSc2nc(-c3ccccc3Cl)nc3c2Cc2c(CO)cnc(C)c2O3)cc1	28%	/	-17%	/	-9%	-29%[59 µM]
CC1=NC(=O)C(N=Nc2cccc(C(=O)O)c2)N1c1ccccc1 (stereo not given)	-36%	-4%	50µM*	/	?	?
O=C(N/N=C1/C[C@@H](O)[C@@H](O)[C@@H]2[C@@H]3C(=O)N(Cc4ccccc4)C(=O)[C@H]3CC[C@@H]12)OCc1ccccc1	/	6%	/	/	/	/
CCS(=O)(=O)N1CC(=O)N(c2ccccc2C)C(C)(C(=O)NC2CCCCC2)C1 (stereo not given)	-9%	/	4%	/	-10%	5%[59 µM]
Cc1ccc(NC(=O)CCn2cccc2)cc1C	-16%	-7%	?	/	?	50µM*
Cc1c(C(=O)NN)nn(-c2ccc(Cl)cc2)c(=O)c1C#N	6%	7%	-11%	?	-25%	45µM*
COc1ccc(C2=Nn3c(nnc3-c3ccc(OC)c(OC)c3)SC2)cc1OC	/	11%	/	/	-12%	/
CC1(C)Cc2c(c(-c3ccco3)nc3sc4c(NCCCO)ncnc4c23)CO1	-17%	7.9µM*	-14%	/	-32%	/
C=CCn1c(-c2cccc(S(=O)(=O)N(CC)CC)c2)n[nH]c1=S	13%	?	/	?	13µM*	3.5µM*
Oc1ccc(/C=N/n2cnn(Cc3ccccc3Cl)c2=S)c(O)c1	-31%	14µM*	-29%	-7%	?	3.2µM*
CC(N)=NCCCC[C@H](N)C(=O)O	/	-28%	/	/	/	/
CCSc1nnc(-c2cccc(S(=O)(=O)N(C)C)c2)n1-c1cc(OC)ccc1OC	29%	13%	13%	0%	-13%	?
Cc1cc(C)c(NC(=O)COc2nncc3ccccc23)c(C)c1	24%	12%	4%	3%	-4%	5%[59 µM]
SMILES	HP1b chromo inh	Sfp PPTase inh	BAZ2B block	L3MBTL1 block	JMJD2A Tudor inh	G9a block
COC(OC)[C@@H](C)[C@H](OC)[C@@H](C)[C@H](OC)c1ccccc1	/	-1%	/	/	/	/
COc1ccc(CCNC(=O)C(C)n2nc(C)c3sc4ccccc4c3c2=O)cc1OC (stereo not given)	33%	/	1%	/	-1%	-31%[59 µM]
O=C(CC1C(=O)NCCN1Cc1ccccc1C(F)(F)F)NCCn1cccn1 (stereo not given)	28%	-2%	-30%	2%	-14%	35µM*
COc1ccc(OC)c(NC(=O)c2nc(S(=O)(=O)Cc3ccc(F)cc3)ncc2Cl)c1	-6%	/	?	/	?	7.1µM*
O=C(Nc1ccccc1C(F)(F)F)N1CCOc2ccc(Cl)cc21	6%	/	-16%	/	-27%	?
O=C(O)C1C2C=CC(C2)C1C(=O)N1CCc2ccccc21 (stereo not given)	20%	-5%	5%	-1%[11.4 µM]	-16%	0%[12.7 µM]
COc1ccccc1Nc1cc(C)nc2nc(-c3ccccc3)nn12	32%	/	-13%	/	-18%	-41%[59 µM]
Cc1ccc(C(=O)N2CCc3ccccc32)o1	14%	-1%	?	-3%	-3%	-4%[59 µM]
CCOC(=O)c1ccc(NC(=O)CC2C(=O)N(c3ccc(F)cc3)C(=O)N2Cc2cccnc2)cc1 (stereo not given)	26%	/	-9%	/	-12%	-33%[59 µM]
CCOC(=O)C1CCN(C(=O)c2nn(-c3ccc(C)cc3)c(=O)n(C)c2=O)CC1	14%[57 µM]	/	1%	/	-16%	8%[59 µM]
CCn1c(-c2ccc(C)cc2)n[nH]c1=S	16%	?	-24%	/	7.9µM*	1.3µM*
COC(=O)c1cc2oc(C)cc2n1Cc1ccc(C)cc1	22%	/	-37%	/	-23%	14µM*
COc1ccc(CCNCC(O)COc2c(C)cccc2C)cc1OC (stereo not given)	?	-13%	50µM*	/	?	-5%
COc1cccc(CNC(=O)c2cc3c(=O)n(Cc4cccnc4)ccc3nc2C)c1	105%	/	17%	/	-23%	20%[59 µM]
CC(C)CCn1c(=O)c2sccc2n2c(CCCC(=O)NC(C)C)nnc12	20%	/	-20%	/	-12%	-24%[59 µM]
O=C(Cc1ccc(Cl)cc1)Nc1nnc2n1CCS2	13%[57 µM]	/	56µM*	/	?	?
Cc1ccccc1C(=O)N=c1c(C#N)cc2c(=O)n3cccc(C)c3nc2n1Cc1ccco1	/	50µM*	7%	/	/	15%
O=S(=O)(Nc1ccc2nc(-c3ccc(Br)o3)[nH]c2c1)c1ccccc1	/	50µM*	?	3%	/	3%[12.7 µM]
